# From PMC7862700, “An all-to-all approach to the identification of sequence-specific readers for epigenetic DNA modifications on cytosine”
# Tests used:
# Assay in all cases: DAPPL (digital affinity profiling via proximity ligation, sequencing); 10 mM Tris-HCl pH 7.5, 50 mM NaCl, 1 mM DTT, 4% glycerol, room temperature, 30 min; GST-TFs on glutathione beads, 16-mer random dsDNA library, 0.1% formaldehyde crosslink after washing; high values mean tight binding
# Settings in all cases: protein: recombinant; tags: N-terminal GST; dsDNA, one strand shown
# ERF = target: T1, ERF (Homo sapiens, UniProt P50548 1-548)
# T1 sequence: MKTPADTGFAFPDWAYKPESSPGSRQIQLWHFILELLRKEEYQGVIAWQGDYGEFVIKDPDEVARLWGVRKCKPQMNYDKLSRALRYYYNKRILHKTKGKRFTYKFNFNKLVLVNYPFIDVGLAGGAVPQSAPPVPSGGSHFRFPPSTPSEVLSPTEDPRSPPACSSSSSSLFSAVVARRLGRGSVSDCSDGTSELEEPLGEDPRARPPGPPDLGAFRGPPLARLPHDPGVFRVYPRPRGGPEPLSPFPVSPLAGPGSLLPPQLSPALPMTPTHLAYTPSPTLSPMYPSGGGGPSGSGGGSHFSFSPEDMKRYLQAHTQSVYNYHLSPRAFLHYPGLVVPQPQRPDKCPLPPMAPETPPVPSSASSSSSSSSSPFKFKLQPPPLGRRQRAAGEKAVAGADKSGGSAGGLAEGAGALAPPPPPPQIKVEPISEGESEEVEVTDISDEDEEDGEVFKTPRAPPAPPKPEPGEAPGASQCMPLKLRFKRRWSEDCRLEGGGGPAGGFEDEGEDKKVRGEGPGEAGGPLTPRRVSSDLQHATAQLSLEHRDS
# How it was run: (§1)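 Human transcription factors fused to GST were expressed in yeast, captured on glutathione beads, given DNA barcodes and pooled with a GST-only negative control. Pools were incubated with 200 nmole of a 16-mer random double-stranded DNA library in Tris/NaCl/DTT/glycerol buffer at room temperature for 30 min. They were then washed, crosslinked with 0.1% formaldehyde, proximity-ligated (BsaI/T4 ligase, 1 h, 37 °C), PCR-amplified and sequenced on an Illumina NextSeq500. Binding signal is each 6-mer's read frequency for a factor divided by its frequency for the GST control.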
# ETV3L = target: T2, ETV3L (Homo sapiens, UniProt Q6ZN32 1-361)
# T2 sequence: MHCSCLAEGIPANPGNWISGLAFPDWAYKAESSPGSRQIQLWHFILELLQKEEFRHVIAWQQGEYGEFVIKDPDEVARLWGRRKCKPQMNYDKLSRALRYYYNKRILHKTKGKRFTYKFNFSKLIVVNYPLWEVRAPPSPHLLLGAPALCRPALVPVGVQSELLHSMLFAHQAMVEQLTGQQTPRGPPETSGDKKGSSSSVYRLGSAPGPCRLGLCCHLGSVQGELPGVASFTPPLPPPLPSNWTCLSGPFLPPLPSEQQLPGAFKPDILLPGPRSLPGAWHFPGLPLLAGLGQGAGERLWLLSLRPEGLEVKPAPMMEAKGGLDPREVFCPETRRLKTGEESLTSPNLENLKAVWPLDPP
# How it was run: as §1
# ETS2 = target: T3, ETS2 (Homo sapiens, UniProt P15036 1-469)
# T3 sequence: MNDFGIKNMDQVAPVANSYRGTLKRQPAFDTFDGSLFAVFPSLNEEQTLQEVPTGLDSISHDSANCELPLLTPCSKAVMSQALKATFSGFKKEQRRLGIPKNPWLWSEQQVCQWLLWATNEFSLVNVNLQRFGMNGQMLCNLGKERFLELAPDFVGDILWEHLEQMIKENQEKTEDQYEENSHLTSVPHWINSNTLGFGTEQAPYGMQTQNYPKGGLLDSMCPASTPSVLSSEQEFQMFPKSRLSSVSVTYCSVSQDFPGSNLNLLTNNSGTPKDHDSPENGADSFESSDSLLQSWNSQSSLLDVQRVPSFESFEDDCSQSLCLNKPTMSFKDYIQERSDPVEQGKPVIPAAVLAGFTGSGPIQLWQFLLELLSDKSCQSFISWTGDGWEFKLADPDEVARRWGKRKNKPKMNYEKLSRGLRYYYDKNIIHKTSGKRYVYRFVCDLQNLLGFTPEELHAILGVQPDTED
# How it was run: as §1
# SPDEF = target: T4, SPDEF (Homo sapiens, UniProt O95238 1-335)
# T4 sequence: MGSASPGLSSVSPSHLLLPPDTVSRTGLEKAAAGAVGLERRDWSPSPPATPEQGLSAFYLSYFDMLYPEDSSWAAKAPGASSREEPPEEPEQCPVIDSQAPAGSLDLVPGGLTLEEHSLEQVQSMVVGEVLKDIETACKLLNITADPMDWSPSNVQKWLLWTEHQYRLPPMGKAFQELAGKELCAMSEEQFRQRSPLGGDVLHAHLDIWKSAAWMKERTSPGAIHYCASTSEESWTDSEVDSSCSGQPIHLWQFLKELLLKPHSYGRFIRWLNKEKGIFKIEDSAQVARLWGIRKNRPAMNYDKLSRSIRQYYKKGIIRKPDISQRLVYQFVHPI
# How it was run: as §1
# ETV7 = target: T5, ETV7 (Homo sapiens, UniProt Q9Y603 1-341)
# T5 sequence: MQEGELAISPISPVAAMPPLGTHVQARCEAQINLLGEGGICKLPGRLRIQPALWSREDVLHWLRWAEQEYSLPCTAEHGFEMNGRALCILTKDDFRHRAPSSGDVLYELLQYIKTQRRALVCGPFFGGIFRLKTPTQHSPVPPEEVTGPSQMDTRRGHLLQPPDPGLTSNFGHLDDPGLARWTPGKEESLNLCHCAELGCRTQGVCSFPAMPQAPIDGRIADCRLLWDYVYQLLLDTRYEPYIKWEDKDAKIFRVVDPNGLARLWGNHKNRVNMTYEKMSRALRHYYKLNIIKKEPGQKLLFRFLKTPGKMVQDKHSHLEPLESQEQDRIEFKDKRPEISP
# How it was run: as §1
# ELF5 = target: T6, ELF5 (Homo sapiens, UniProt Q9UKW6-2 1-255)
# T6 sequence: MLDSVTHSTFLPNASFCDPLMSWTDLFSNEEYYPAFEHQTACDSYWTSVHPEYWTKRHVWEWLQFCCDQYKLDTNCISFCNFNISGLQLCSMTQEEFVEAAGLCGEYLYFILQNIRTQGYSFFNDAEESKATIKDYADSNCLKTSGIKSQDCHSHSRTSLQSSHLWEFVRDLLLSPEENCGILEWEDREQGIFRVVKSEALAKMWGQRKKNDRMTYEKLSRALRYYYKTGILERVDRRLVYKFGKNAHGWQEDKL
# How it was run: as §1
# ETV3 = target: T7, ETV3 (Homo sapiens, UniProt P41162-2 1-143)
# T7 sequence: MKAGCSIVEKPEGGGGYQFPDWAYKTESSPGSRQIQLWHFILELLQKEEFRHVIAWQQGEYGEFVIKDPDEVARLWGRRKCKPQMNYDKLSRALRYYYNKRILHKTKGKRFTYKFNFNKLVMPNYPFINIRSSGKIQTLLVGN
# How it was run: as §1
# ETV6 = ETV6 (Homo sapiens, UniProt P41212 1-452)
# How it was run: as §1
# ETV6, sequence (P41212 whole entry): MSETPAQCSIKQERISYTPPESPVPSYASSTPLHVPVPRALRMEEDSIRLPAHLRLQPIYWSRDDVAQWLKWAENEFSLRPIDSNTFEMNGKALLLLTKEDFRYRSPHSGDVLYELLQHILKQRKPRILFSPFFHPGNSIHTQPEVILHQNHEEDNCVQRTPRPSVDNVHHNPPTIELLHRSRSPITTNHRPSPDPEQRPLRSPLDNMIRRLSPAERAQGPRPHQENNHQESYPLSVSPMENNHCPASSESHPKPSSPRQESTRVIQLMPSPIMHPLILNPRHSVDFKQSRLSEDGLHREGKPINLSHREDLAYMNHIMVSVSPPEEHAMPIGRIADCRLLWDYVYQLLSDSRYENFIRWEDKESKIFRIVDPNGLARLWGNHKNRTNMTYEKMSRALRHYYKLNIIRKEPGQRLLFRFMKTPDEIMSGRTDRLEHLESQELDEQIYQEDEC
Sequence,binding signal (ERF),binding signal (ETV3L),binding signal (ETS2),binding signal (SPDEF),binding signal (ETV7),binding signal (ELF5),binding signal (ETV3),binding signal (ETV6)
ATAGCT,"1.2 fold enrichment (6-mer frequency, TF over GST control)","1.13 fold enrichment (6-mer frequency, TF over GST control)","1.1 fold enrichment (6-mer frequency, TF over GST control)","1.07 fold enrichment (6-mer frequency, TF over GST control)","1.31 fold enrichment (6-mer frequency, TF over GST control)","1.07 fold enrichment (6-mer frequency, TF over GST control)","1.12 fold enrichment (6-mer frequency, TF over GST control)","1.13 fold enrichment (6-mer frequency, TF over GST control)"
ACCATC,"1.14 fold enrichment (6-mer frequency, TF over GST control)","1.13 fold enrichment (6-mer frequency, TF over GST control)","1.12 fold enrichment (6-mer frequency, TF over GST control)","1.09 fold enrichment (6-mer frequency, TF over GST control)","1.16 fold enrichment (6-mer frequency, TF over GST control)","1.06 fold enrichment (6-mer frequency, TF over GST control)","1.03 fold enrichment (6-mer frequency, TF over GST control)","1.06 fold enrichment (6-mer frequency, TF over GST control)"
GAATTG,"1.1 fold enrichment (6-mer frequency, TF over GST control)","1.07 fold enrichment (6-mer frequency, TF over GST control)","1.13 fold enrichment (6-mer frequency, TF over GST control)","1.14 fold enrichment (6-mer frequency, TF over GST control)","1.22 fold enrichment (6-mer frequency, TF over GST control)","1.13 fold enrichment (6-mer frequency, TF over GST control)","1.03 fold enrichment (6-mer frequency, TF over GST control)","1.06 fold enrichment (6-mer frequency, TF over GST control)"
TGTCTA,"1.21 fold enrichment (6-mer frequency, TF over GST control)","1.08 fold enrichment (6-mer frequency, TF over GST control)","1.18 fold enrichment (6-mer frequency, TF over GST control)","1.2 fold enrichment (6-mer frequency, TF over GST control)","1.28 fold enrichment (6-mer frequency, TF over GST control)","1.24 fold enrichment (6-mer frequency, TF over GST control)","1.23 fold enrichment (6-mer frequency, TF over GST control)","1.07 fold enrichment (6-mer frequency, TF over GST control)"
ATCTAC,"1.44 fold enrichment (6-mer frequency, TF over GST control)","1.36 fold enrichment (6-mer frequency, TF over GST control)","1.32 fold enrichment (6-mer frequency, TF over GST control)","1.24 fold enrichment (6-mer frequency, TF over GST control)","1.21 fold enrichment (6-mer frequency, TF over GST control)","1.3 fold enrichment (6-mer frequency, TF over GST control)","1.2 fold enrichment (6-mer frequency, TF over GST control)","1.29 fold enrichment (6-mer frequency, TF over GST control)"
AAGCAC,"1.19 fold enrichment (6-mer frequency, TF over GST control)","1.2 fold enrichment (6-mer frequency, TF over GST control)","1.17 fold enrichment (6-mer frequency, TF over GST control)","1.29 fold enrichment (6-mer frequency, TF over GST control)","1.3 fold enrichment (6-mer frequency, TF over GST control)","1.28 fold enrichment (6-mer frequency, TF over GST control)","1.19 fold enrichment (6-mer frequency, TF over GST control)","1.28 fold enrichment (6-mer frequency, TF over GST control)"
CCATTC,"1.14 fold enrichment (6-mer frequency, TF over GST control)","1.06 fold enrichment (6-mer frequency, TF over GST control)","1.13 fold enrichment (6-mer frequency, TF over GST control)","1.13 fold enrichment (6-mer frequency, TF over GST control)","1.16 fold enrichment (6-mer frequency, TF over GST control)","1.11 fold enrichment (6-mer frequency, TF over GST control)","1.1 fold enrichment (6-mer frequency, TF over GST control)","1.12 fold enrichment (6-mer frequency, TF over GST control)"
CGACTA,"1.31 fold enrichment (6-mer frequency, TF over GST control)","1.52 fold enrichment (6-mer frequency, TF over GST control)","1.38 fold enrichment (6-mer frequency, TF over GST control)","1.37 fold enrichment (6-mer frequency, TF over GST control)","1.31 fold enrichment (6-mer frequency, TF over GST control)","1.34 fold enrichment (6-mer frequency, TF over GST control)","1.21 fold enrichment (6-mer frequency, TF over GST control)","1.28 fold enrichment (6-mer frequency, TF over GST control)"
ATGTAT,"1.47 fold enrichment (6-mer frequency, TF over GST control)","1.48 fold enrichment (6-mer frequency, TF over GST control)","1.34 fold enrichment (6-mer frequency, TF over GST control)","1.65 fold enrichment (6-mer frequency, TF over GST control)","1.47 fold enrichment (6-mer frequency, TF over GST control)","1.31 fold enrichment (6-mer frequency, TF over GST control)","1.42 fold enrichment (6-mer frequency, TF over GST control)","1.32 fold enrichment (6-mer frequency, TF over GST control)"
GCTCGT,"1.2 fold enrichment (6-mer frequency, TF over GST control)","1.23 fold enrichment (6-mer frequency, TF over GST control)","1.12 fold enrichment (6-mer frequency, TF over GST control)","1.15 fold enrichment (6-mer frequency, TF over GST control)","1.11 fold enrichment (6-mer frequency, TF over GST control)","1.1 fold enrichment (6-mer frequency, TF over GST control)","1.15 fold enrichment (6-mer frequency, TF over GST control)","1.16 fold enrichment (6-mer frequency, TF over GST control)"
TGATGT,"1.16 fold enrichment (6-mer frequency, TF over GST control)","1.21 fold enrichment (6-mer frequency, TF over GST control)","1.29 fold enrichment (6-mer frequency, TF over GST control)","1.26 fold enrichment (6-mer frequency, TF over GST control)","1.18 fold enrichment (6-mer frequency, TF over GST control)","1.23 fold enrichment (6-mer frequency, TF over GST control)","1.15 fold enrichment (6-mer frequency, TF over GST control)","1.22 fold enrichment (6-mer frequency, TF over GST control)"
GGATGC,"1.13 fold enrichment (6-mer frequency, TF over GST control)","1.19 fold enrichment (6-mer frequency, TF over GST control)","1.2 fold enrichment (6-mer frequency, TF over GST control)","1.91 fold enrichment (6-mer frequency, TF over GST control)","1.22 fold enrichment (6-mer frequency, TF over GST control)","1.25 fold enrichment (6-mer frequency, TF over GST control)","1.3 fold enrichment (6-mer frequency, TF over GST control)","1.15 fold enrichment (6-mer frequency, TF over GST control)"
TGAAAC,"1.17 fold enrichment (6-mer frequency, TF over GST control)","1.17 fold enrichment (6-mer frequency, TF over GST control)","1.3 fold enrichment (6-mer frequency, TF over GST control)","1.28 fold enrichment (6-mer frequency, TF over GST control)","1.28 fold enrichment (6-mer frequency, TF over GST control)","1.15 fold enrichment (6-mer frequency, TF over GST control)","1.28 fold enrichment (6-mer frequency, TF over GST control)","1.13 fold enrichment (6-mer frequency, TF over GST control)"
CGCTAC,"1.24 fold enrichment (6-mer frequency, TF over GST control)","1.17 fold enrichment (6-mer frequency, TF over GST control)","1.24 fold enrichment (6-mer frequency, TF over GST control)","1.21 fold enrichment (6-mer frequency, TF over GST control)","1.2 fold enrichment (6-mer frequency, TF over GST control)","1.16 fold enrichment (6-mer frequency, TF over GST control)","1.16 fold enrichment (6-mer frequency, TF over GST control)","1.27 fold enrichment (6-mer frequency, TF over GST control)"
TAGCGG,"1.1 fold enrichment (6-mer frequency, TF over GST control)","1.12 fold enrichment (6-mer frequency, TF over GST control)","1.13 fold enrichment (6-mer frequency, TF over GST control)","1.1 fold enrichment (6-mer frequency, TF over GST control)","1.12 fold enrichment (6-mer frequency, TF over GST control)","1.12 fold enrichment (6-mer frequency, TF over GST control)","1.09 fold enrichment (6-mer frequency, TF over GST control)","1.12 fold enrichment (6-mer frequency, TF over GST control)"
